# Results: the supplement of paper PMC8728848
# This is one part of a sample in which the strongest signals are shown more often than they occur.
# B1: FGFR2-Fc (protein)
# chain: MVNVTDAISSGDDEDDTDGAEDFVSENSNNKRAPYWTNTEKMEKRLHAVPAANTVKFRCPAGGNPMPTMRWLKNGKEFKQEHRIGGYKVRNQHWSLIMESVVPSDKGNYTCVVENEYGSINHTYHLDVVERSPHRPILQAGLPANASTVVGGDVEFVCKVYSDAQPHIQWIKHVEKNGSKYGPDGLPYLKVLKHSGINSSNAEVLALFNVTEADAGEYICKVSNYIGQANQSAWLTVLPKQQAPGREKEITASPDYLETRPLEQKLISEEDLAANDILDYKDDDDKV
# Key:
# Experiment in all cases: glycan array binding signal (z-score within array); higher = stronger binding
# Conditions in all cases: glycan notation: IUPAC condensed, linker removed
# [1] = target: Neu5Ac(a2-3)Gal(b1-3)[Neu5Ac(a2-6)]GlcNAc(b1-3)[Fuc(a1-3)[Gal(b1-4)]GlcNAc(b1-6)]Gal(b1-4)Glc
# Summary of the method: (§1)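 Glycan array data were curated from 3228 arrays in the Consortium for Functional Glycomics database and kept only where the protein sequence was available. Glycan names were converted to IUPAC-condensed notation, and columns mapping to the same glycan were averaged. The binding signal is a within-array Z-score, averaged across arrays of the same protein sequence at different concentrations or buffers and across linkers. Negative Z-scores can be read as non-binding.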
# [2] = target: Neu5Ac(a2-3)Gal(b1-3)]Neu5Ac(a2-3)Gal(b1-4)]GlcNAc
# Summary of the method: as §1
# [3] = target: Neu5Ac(a2-3)Gal(b1-4)[Fuc(a1-3)]GlcNAc(b1-3)Gal
# Summary of the method: as §1
# [4] = target: Neu5Ac(a2-6)Gal(b1-4)GlcNAc(b1-2)Man(a1-6)[Gal(b1-4)GlcNAc(b1-2)Man(a1-3)]Man(b1-4)GlcNAc(b1-4)GlcNAc
# Summary of the method: as §1
# [5] = target: Neu5Ac(a2-6)Gal(b1-4)GlcNAc(b1-2)Man(a1-6)[Man(a1-3)]Man(b1-4)GlcNAc(b1-4)GlcNAc
# Summary of the method: as §1
# [6] = target: Neu5Ac(a2-6)Gal(b1-4)GlcNAc(b1-3)Gal(b1-4)GlcNAc(b1-3)Gal(b1-4)GlcNAc(b1-2)Man(a1-3)[Neu5Ac(a2-6)Gal(b1-4)GlcNAc(b1-3)Gal(b1-4)GlcNAc(b1-3)Gal(b1-4)GlcNAc(b1-2)Man(a1-6)]GalNAc
# Summary of the method: as §1
# [7] = target: Neu5Ac(a2-8)Neu5Ac(a2-3)Gal(b1-4)Glc
# Summary of the method: as §1
# [8] = target: Neu5Ac(a2-8)Neu5Ac(a2-3)Gal(b1-4)GlcNAc
# Summary of the method: as §1
# [9] = target: Neu5Ac(a2-8)Neu5Ac(a2-8)Neu5Ac(a2-8)Neu5Ac(a2-3)[GalNAc(b1-4)]Gal(b1-4)Glc
# Summary of the method: as §1
binder,measurement,setting,value
B1,glycan array binding signal (z-score),[1],0.595
same,glycan array binding signal (z-score),[2],-0.115
same,glycan array binding signal (z-score),[3],1.09
same,glycan array binding signal (z-score),[4],0.258
same,glycan array binding signal (z-score),[5],-0.126
same,glycan array binding signal (z-score),[6],1.17
same,glycan array binding signal (z-score),[7],-0.492
same,glycan array binding signal (z-score),[8],-0.139
same,glycan array binding signal (z-score),[9],0.963
